# Data published in publication PMC5540273 (PLoS ONE, 2017).
# Legend:
# Conditions in all cases: concentration: 1 μM, replicates: in singlicate; n = 1
# [1] = test system: PRKCI
# [2] = test system: PRKCQ
# [3] = test system: PRKD1
# [4] = test system: PRKD2
# [5] = test system: PRKD3
# [6] = test system: PRKG1
# [7] = test system: PRKG2
# [8] = test system: T1, PRKR
# T1 construct: gene EIF2AK2
# [9] = test system: PRKX
# [10] = test system: PRP4
# [11] = test system: T2, PYK2
# T2 construct: gene PTK2B
# [12] = test system: QSK
# [13] = test system: RAF1
# [14] = test system: RET
# [15] = test system: RIOK1
# [16] = test system: RIOK2
# [17] = test system: RIOK3
# [18] = test system: RIPK1
# [19] = test system: RIPK2
# [20] = test system: RIPK4
# 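Also: KINOMEscan kinase panel screen.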
Compound,%Inh [1] [%],%Inh [2] [%],%Inh [3] [%],%Inh [4] [%],%Inh [5] [%],%Inh [6] [%],%Inh [7] [%],%Inh [8] [%],%Inh [9] [%],%Inh [10] [%],%Inh [11] [%],%Inh [12] [%],%Inh [13] [%],%Inh [14] [%],%Inh [15] [%],%Inh [16] [%],%Inh [17] [%],%Inh [18] [%],%Inh [19] [%],%Inh [20] [%]
COc1ccc(S(=O)(=O)NC2CCN(c3cc(C)nc(Nc4cccc(C#N)c4)n3)CC2)cc1.O=C(O)C(F)(F)F [GSK1653539],3,0,60,19,48,0,0,1,0,3,1,6,0,0,5,0,0,5,0,0
Nc1nccc(-c2c(-c3ccc(F)cc3)ncn2C2CCN(CC(F)(F)F)CC2)n1 [SB-236560],14,12,0,0,0,0,27,0,0,7,5,0,0,12,32,0,19,0,51,72
Cc1ccc(C(=O)NCC(N)=O)cc1-n1c(C)cc(OCc2ccc(F)cc2F)c(Br)c1=O,36,26,23,0,15,0,12,0,22,0,15,0,37,5,1,0,0,13,0,0
Cn1ccc2ncnc(Oc3ccc(NC(=O)Nc4ccncc4)c(Cl)c3)c21,0,0,14,0,0,3,0,0,0,14,0,0,12,1,0,0,23,0,0,0
Cc1nnc(-c2ccc(C)c(-c3ccc(C(=O)Nc4ccc(NS(C)(=O)=O)cc4)cc3)c2)o1 [GW702865],13,0,0,0,17,7,10,8,0,56,0,0,2,45,22,0,27,36,14,0
c1ccc(-c2cc(-c3c[nH]nc3-c3ccccn3)ccn2)cc1 [GW576604],23,0,67,49,50,0,0,3,0,22,0,0,4,16,37,1,25,0,94.6,0
CN1c2ccc(CNc3ccc(F)cc3)cc2-c2c(cnn2C)S1(=O)=O,0,12,17,0,0,0,0,0,0,11,0,20,0,0,18,0,14,0,2,5
NS(=O)(=O)c1cccc(-c2ccc3ncc(N4CCOCC4)nc3c2)c1 [GSK1535721],21,2,0,20,0,0,14,10,0,2,10,0,5,0,22,41,0,19,13,1
Cc1cccc(-c2nc(Nc3ccc4ncsc4c3)c3ccccc3n2)n1 [GW867588],14,5,98.7,99.8,66,0,0,17,0,0,0,11,0,0,20,31,0,0,5,13
CCc1ccnc(/C=C/c2n[nH]c3cc(Sc4ccccc4C(=O)NC)ccc23)c1,1,0,0,15,0,0,0,0,29,0,0,0,0,83,0,0,0,0,43,0
CC(C)(C)n1cnc2c(N)ncnc21 [SKF-97359],0,0,0,13,0,12,0,0,0,17,0,0,15,19,2,0,0,0,0,67
CNc1ncnc2[nH]ncc12 [SKF-18355],0,0,0,0,0,0,0,0,0,0,0,5,23,0,0,0,0,0,0,22
NS(=O)(=O)c1cccc(-c2ccc3nccc(-c4cccc(S(N)(=O)=O)c4)c3c2)c1 [GW867253],0,0,0,0,0,28,0,4,0,0,12,13,0,0,0,0,0,0,3,0
COCCNC(=O)c1ccc(-c2cc(C(=O)NC3CC3)cc(F)c2C)cc1 [GW868318],9,2,2,0,0,7,27,4,0,0,4,26,7,0,0,7,0,0,8,47
Cc1cn2c(=O)cc(N3CCOCC3)nc2n1Cc1cccc(Cl)c1Cl [GSK2334006],31,28,0,10,18,0,0,0,24,0,13,0,22,21,56,29,4,0,14,6
O=C(Nc1cccc(-c2nn3ncccc3c2-c2ccnc(Nc3cccc(C(F)(F)F)c3)n2)c1)c1c(F)cccc1F [GSK299495],19,49,16,0,14,0,0,0,0,71,23,9,86,64,22,0,0,8,86,15
O=c1cc(N2CCOCC2)nc2n(Cc3cccc(C(F)(F)F)c3)ccn12 [GSK2297543],4,8,0,1,0,27,0,8,0,22,3,3,5,0,26,7,19,10,12,0
O=C1Cc2cc(Nc3nc(NCc4cccc(S(=O)(=O)C(F)(F)F)c4)ncc3C(F)(F)F)ccc2N1,0,4,16,0,26,0,1,0,0,10,6,0,0,5,0,35,0,2,0,0
c1ccc(-c2n[nH]cc2-c2ccnc3ccccc23)nc1 [GW271431],0,0,1,14,38,0,8,0,0,5,9,0,2,0,58,11,26,20,23,2
